# Reference: the antibiotic and cytotoxicity screens of Wong et al. (2023)
# Screen size: about 39,000 compounds; about 3,300 (8.5%) were called active. The sample as a whole holds a higher share of actives than the screen did.
# System: HepG2
# Experiment: cytotoxicity call (relative viability < 0.9)
# Conditions: 10 µM
row,SMILES,cytotoxicity call
1,CC(C)NC(=O)Nc1ccc2c(c1)C(=O)N([C@@H](C)CO)C[C@H](C)[C@H](CN(C)Cc1ccc(C(F)(F)F)cc1)OCCCC[C@H](C)O2,inactive
2,CC(C)CC#Cc1ccc2c(c1)O[C@H](CN(C)C(=O)c1ccccn1)[C@@H](C)CN([C@@H](C)CO)S2(=O)=O,inactive
3,COc1ccc(CN(C)C[C@H]2OCCCC[C@H](C)Oc3ccc(NC(=O)Nc4ccc(F)cc4)cc3C(=O)N([C@H](C)CO)C[C@H]2C)cc1,active
4,C[C@@H]1CCCCO[C@H](CN(C)C(=O)Nc2ccc(F)cc2)[C@H](C)CN([C@@H](C)CO)C(=O)c2cc(NC(=O)Nc3ccc4c(c3)OCO4)ccc2O1,inactive
5,O=C1N(Cc2ccccc2)Cc2ccccc2[C@H]2OC(c3ccc(OCCCO)cc3)=N[C@@]12Cc1ccccc1,inactive
6,COCN(C#N)c1nc(N(C)C)nc(N(C)C)n1,inactive
7,C[C@H]1CN([C@@H](C)CO)C(=O)c2cc(C#CCN(C)C)cnc2O[C@H]1CN(C)C(=O)c1cnccn1,inactive
8,NC(=O)C1CCN(C(=O)c2ccco2)CC1,inactive
9,Cc1noc(C)c1S(=O)(=O)N(C)C[C@@H]1Oc2ccc(NC(=O)Cn3cnnn3)cc2CC(=O)N([C@@H](C)CO)C[C@@H]1C,inactive
10,C[C@@H]1CCCCO[C@@H](CN(C)S(=O)(=O)c2cccs2)[C@H](C)CN([C@H](C)CO)C(=O)c2cc(NC(=O)c3ccccc3)ccc2O1,active
11,O=C(C[C@@H]1C[C@H]2c3cc(NC(=O)c4ccc5c(c4)OCO5)ccc3O[C@H]2[C@H](CO)O1)NCCN1CCCCC1,inactive
12,C[C@@H]1CN([C@@H](C)CO)C(=O)c2cccc(NC(=O)Nc3ccc(F)cc3)c2O[C@H]1CN(C)Cc1ccc(-c2ccccc2)cc1,inactive
13,C[C@H](CO)N1C[C@H](C)[C@H](CN(C)Cc2ccc(Cl)c(Cl)c2)Oc2ccc(NS(=O)(=O)c3ccccc3)cc2CC1=O,inactive
14,C[C@H]1CCCCO[C@H](CN(C)C(=O)Nc2ccc(C(F)(F)F)cc2)[C@@H](C)CN([C@@H](C)CO)C(=O)c2cc(NS(=O)(=O)c3ccc(F)cc3)ccc2O1,active
15,O=C(C[C@@H]1C[C@H]2c3cc(NC(=O)C4CCOCC4)ccc3O[C@H]2[C@H](CO)O1)NCc1cc(F)ccc1F,inactive
16,O=C1O[C@H](c2ccccc2)[C@H](c2ccccc2)N2[C@H]1[C@@H](C(=O)N1CCCCCCC1)[C@]1(C(=O)Nc3ccc(C#CC4=CCCCC4)cc31)[C@H]2c1ccc(O)cc1,inactive
17,CC(C)NC(=O)N(C)C[C@@H]1Oc2ccc(NC(=O)CCCN(C)C)cc2C(=O)N([C@@H](C)CO)C[C@@H]1C,inactive
18,C[C@H](CO)N1C[C@H](C)[C@H](CN(C)CC2CCCCC2)OCCCC[C@H](C)Oc2ccc(NC(=O)Nc3ccc4c(c3)OCO4)cc2C1=O,active
19,CN(C)CCCNC(=O)C[C@H]1CC[C@H]2[C@@H](COc3ccc(NC(=O)c4ccc5c(c4)OCO5)cc3C(=O)N2C)O1,inactive
20,CC(C)NCC(O)COc1cccc2[nH]ccc12 (stereo not given),inactive
21,CC(C)C[C@H](NC(=O)[C@@H](COC(C)(C)C)NC(=O)[C@H](Cc1ccc(O)cc1)NC(=O)[C@H](CO)NC(=O)[C@H](Cc1c[nH]c2ccccc12)NC(=O)[C@H](Cc1cnc[nH]1)NC(=O)[C@@H]1CCC(=O)N1)C(=O)N[C@@H](CCCNC(=N)N)C(=O)N1CCC[C@H]1C(=O)NNC(N)=O,inactive
22,C[C@H](CO)N1C[C@H](C)[C@H](CN(C)S(=O)(=O)c2cn(C)cn2)Oc2c(NC(=O)C3CCCCC3)cccc2C1=O,inactive
23,COc1ccc(S(=O)(=O)N(C)C[C@@H]2OCCCC[C@@H](C)Oc3ccc(NS(C)(=O)=O)cc3C(=O)N([C@@H](C)CO)C[C@H]2C)cc1,inactive
